{"source": "PubChem BioAssay (Tox21)", "note": "Unmarked numbers belong to inactive results. Records with an inconclusive call do not appear. Activity calls are given as the source filed them. The call rests on the fitted dose curve. On the % scale 0 is the no-effect control and ±100 the full control effect."}
{"target": "Estrogen receptor (Homo sapiens) (UniProt P03372)", "sequence (P03372 whole entry, looked up)": "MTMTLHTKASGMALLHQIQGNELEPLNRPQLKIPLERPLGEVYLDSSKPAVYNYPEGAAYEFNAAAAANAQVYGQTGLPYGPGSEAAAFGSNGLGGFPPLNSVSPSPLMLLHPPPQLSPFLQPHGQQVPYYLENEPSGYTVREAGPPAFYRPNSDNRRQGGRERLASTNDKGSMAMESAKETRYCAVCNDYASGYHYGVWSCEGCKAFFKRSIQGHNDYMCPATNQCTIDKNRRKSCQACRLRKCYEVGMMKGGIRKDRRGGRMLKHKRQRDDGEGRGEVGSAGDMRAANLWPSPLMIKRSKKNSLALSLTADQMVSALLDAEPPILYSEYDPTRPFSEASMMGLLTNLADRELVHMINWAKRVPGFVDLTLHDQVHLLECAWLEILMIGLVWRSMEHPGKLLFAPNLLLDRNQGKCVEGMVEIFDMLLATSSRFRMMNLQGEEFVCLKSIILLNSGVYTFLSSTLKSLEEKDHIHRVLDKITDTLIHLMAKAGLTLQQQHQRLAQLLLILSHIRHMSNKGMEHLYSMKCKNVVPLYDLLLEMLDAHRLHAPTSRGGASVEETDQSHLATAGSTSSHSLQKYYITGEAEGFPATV", "assay": "qHTS assay to identify small molecule agonists of the estrogen receptor alpha (ER-alpha) signaling pathway in the presence of an antagonist (AID 1259383); further: nearly all actives have a fitted effect of over 15% in size; further: potency means the concentration at half of the fitted maximal effect; on activation: top concentration of the series differs between compounds", "details": "VM7Luc4E2 cells, ERE-luciferase, +ICI-182,780, 22 h; series mostly up to 92.4 µM; activation: at the top concentration", "summary_of_the_method": "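Using VM7Luc4E2 cells seeded 24hr before treatment, antagonist ICI-182,780 (10.0nM final) was added, followed by compounds at 15 concentrations. Plates incubated 22hr; ONE-Glo luminescence quantified reporter activity.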"}
{"molecule": "c1cc2ccc3cccc4ccc(c1)c2c34", "Potency": "64.1 µM (active)"}
{"molecule": "Clc1cc(C(Cl)(Cl)Cl)cnc1Cl", "activation": "0.251%"}
{"molecule": "CCCCc1c(C)nc(NCC)nc1OS(=O)(=O)N(C)C", "activation": "-1.64%"}
{"molecule": "O=S(=O)(O)C(F)(F)C(F)(F)C(F)(F)C(F)(F)F", "Potency": "0.578 µM (active)"}
{"molecule": "[O-][Cl+]O", "activation": "0.475%"}
{"molecule": "C/C(=C\\c1ccccc1)[N+](=O)[O-]", "activation": "-13.9%"}
{"molecule": "CN1C[C@H](CNC(=O)OCc2ccccc2)C[C@@H]2c3cccc4c3c(cn4C)C[C@H]21", "activation": "-0.225% [at 42.5 µM]"}
{"molecule": "CO/N=C(/C(=O)OC)c1ccccc1COc1ccccc1C", "activation": "0.0095%"}
{"test_system": "not listed separately", "assay": "qHTS assay to identify small molecule agonists or antagonists of the thyroid stimulating hormone receptor (TSHR) signaling pathway - wild type cell line counter screen (AID 1259384)", "details": "HEK293 wild type, cAMP HTRF counter-screen, stronger effect = higher value; series mostly up to 92.4 µM; cAMP activity change: at the top concentration", "summary_of_the_method": "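Wild-type HEK293 cells were plated 18 h at 37 C/5% CO2, pin-dosed with compound plus Ro20-1724 medium, held 30 min at room temperature, then given cAMP-d2 and anti-cAMP-cryptate; fluorescence was read after 1 h. Fifteen concentrations, triplicate.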"}
{"molecule": "BrCC(Br)C1CCC(Br)C(Br)C1", "note": "(configuration not stated)", "cAMP activity change": "-1.2%"}
{"molecule": "Oc1ccc(Cl)c(Cl)c1Cl", "cAMP activity change": "-3.42%"}
{"molecule": "CCOC(=O)[C@]1(c2ccccc2)Oc2ccccc2[C@@H]1N", "cAMP activity change": "-0.416%"}
{"molecule": "O=C(N[C@H](c1ccccc1)[C@@H]1CN2CCC1CC2)c1c(Cl)ccc(C(F)(F)F)c1Cl", "cAMP activity change": "0.0863%"}
{"molecule": "CCCCN=C=O", "cAMP activity change": "1.1%"}
{"molecule": "CCOP(=O)(OCC)Oc1ccc([N+](=O)[O-])cc1", "outcome": "inactive"}
{"molecule": "CC(C)O.CC(C)O.OCCN(CCO)CCO.OCCN(CCO)CCO.[Ti]", "cAMP activity change": "-2.33%"}
{"molecule": "COc1nn(C(=O)NS(=O)(=O)c2ccccc2OC(F)(F)F)c(=O)n1C", "cAMP activity change": "-1.92%"}
{"molecule": "CCOS(C)(=O)=O", "cAMP activity change": "-4.97%"}
{"molecule": "Nc1nc(N)nc(N)n1", "cAMP activity change": "-0.599%"}
{"molecule": "CCCCN(N=O)C(=N)N[N+](=O)[O-]", "cAMP activity change": "-2.86%"}
{"molecule": "Clc1cc(C(Cl)(Cl)Cl)cnc1Cl", "cAMP activity change": "0.0918%"}
{"molecule": "CCCC(Cn1cncn1)c1ccc(Cl)cc1Cl", "note": "(configuration not stated)", "cAMP activity change": "0.762%"}
{"molecule": "CCCCc1c(C)nc(NCC)nc1OS(=O)(=O)N(C)C", "cAMP activity change": "3.03%"}
{"molecule": "CCCCOC(=O)c1ccccc1C(=O)OCc1ccccc1", "outcome": "inactive"}
{"molecule": "CC1C(=O)C[C@]2(C(C)C)C[C@H]12", "note": "(some centres not stated)", "cAMP activity change": "0.193%"}
{"molecule": "O=S(=O)(O)C(F)(F)C(F)(F)C(F)(F)C(F)(F)F", "cAMP activity change": "0.315%"}
{"molecule": "CCOC(=O)CBr", "cAMP activity change": "-4.18%"}
{"molecule": "O=C(O)c1ccccc1C(=O)Nc1cccc2ccccc12", "cAMP activity change": "-6.29%"}
{"molecule": "C/C(=C\\c1ccccc1)[N+](=O)[O-]", "cAMP activity change": "1.32%"}
{"molecule": "O=C(O)C1(c2ccc3c(c2)OC[C@H](Cc2ccc(-c4ccccc4)cc2)[C@H]3O)CCCC1", "cAMP activity change": "4.08%"}
{"molecule": "CCCCCCCCOC(=O)c1ccc(C(=O)OCCCCCCCC)c(C(=O)OCCCCCCCC)c1", "cAMP activity change": "-0.212%"}
{"molecule": "CN1C[C@H](CNC(=O)OCc2ccccc2)C[C@@H]2c3cccc4c3c(cn4C)C[C@H]21", "cAMP activity change": "7.54% [at 42.5 µM]"}
{"molecule": "C=COC(C)=O", "cAMP activity change": "-1.71%"}
{"molecule": "Clc1cccc2ccccc12", "cAMP activity change": "2.84%"}
{"molecule": "O=S(=O)(Cl)c1ccccc1", "cAMP activity change": "-2.81%"}
{"molecule": "CC(C)(CCl)C(=O)Cl", "cAMP activity change": "-1.29%"}
{"molecule": "CO/N=C(/C(=O)OC)c1ccccc1COc1ccccc1C", "cAMP activity change": "-3.07%"}
{"molecule": "O=Cc1ccc2c(c1)OCO2", "cAMP activity change": "-5.18%"}
